# Data as given in publication PMC4552634, “A New Set of Chemical Starting Points with Plasmodium falciparum Transmission-Blocking Potential for Antimalarial Drug Discovery” (PLoS ONE, 2015).
# The whole screen tested about 13,000 compounds, of which about 3,200 (25%) showed an effect of 50% or more. Some of the results follow.
# System: P. falciparum stage V gametocytes
# Parameters: BacTiter-Glo ATP luminescence viability of purified stage V gametocytes in 384-well plates, per cent inhibition versus DMSO
# Conditions: 48 h, 5 µM; inhibitor
row,SMILES,% Inhibition [%]
1,COc1ccc(NC(=O)Nc2cc(C)nc3cccnc23)cc1Cn1ccnc1 [TCMDC-140647],-24.24
2,Cc1nc(-c2cccc(C(=O)Nc3cnc4ccccc4c3)c2)no1 [TCMDC-135810],8.288
3,CC(C)N=C(N)NN=Cc1ccc(Cl)c(Cl)c1 [TCMDC-138131],-38.45
4,COc1ccc(-c2cc(C(=O)N3CCc4ccccc43)c3ccccc3n2)cc1OC [TCMDC-123715],-27.24
5,Cc1[nH]c(C)c(-c2ccc(Oc3cc(Cl)cc(Cl)c3)cc2)c(=O)c1Cl [TCMDC-137391],69.19
6,CCC(C(=O)Nc1cc(=O)[nH]c2nc(-c3ccco3)nn12)c1ccccc1 (stereo not drawn) [TCMDC-125323],-11.89
7,Cc1cccc(Cl)c1S(=O)(=O)Nc1cccc(CCN2CCC(N3CCCCC3)CC2)c1 [TCMDC-134063],18.66
8,CN(C)S(=O)(=O)c1ccc(Nc2nc(NCCC3C=NC=N3)nc3cc[nH]c(=O)c23)cc1 (stereo not shown) [TCMDC-135045],-6.172
9,CS(=O)(=O)c1cccc2sc(N3CCN(C(=O)c4ccc([N+](=O)[O-])o4)CC3)nc12 [TCMDC-124930],105
10,CC(C)OC(=O)c1ccc(NC(=O)N[C@@H](Cc2ccc(O)cc2)C(=O)NC2CCC(CCN3C4CCC3c3ccccc34)CC2)cc1 (stereo partly shown) [TCMDC-136163],13.63
11,O=C(Nc1cccc(Cl)c1Cl)N1CCc2cc3nccc(N4CCN5CCC[C@H]5C4)c3cc21 [TCMDC-140054],-5.668
12,N=C(N)c1ccc(NC(=O)Cc2nc3ccc(C(=N)N)cc3[nH]2)cc1 [TCMDC-131867],10.64
13,Cc1cc(N[C@@H](Cc2ccccc2)C(=O)Nc2ccccc2)nc(NCCc2ccccn2)n1 [TCMDC-134749],53.15
14,O=C(NCC1CCN(CC2CCCCC2)C1)c1cc(-c2cccc(Cl)c2)cs1 (stereo not drawn) [TCMDC-134423],42.83
15,CCOC(=O)c1ccc(-c2c(C(F)(F)F)noc2-c2cc(CC)c(OC)cc2O)o1 [TCMDC-124150],2.818
16,O=C(/C=C/c1ccc(Cl)c(Cl)c1)NCCCCCN1CCC(C(=O)Nc2ccc3c(c2)OCO3)CC1 [TCMDC-136127],-2.985
17,CCN(CC)CCOc1ccc(Nc2ncc3cc(-c4c(Cl)cccc4Cl)c(=O)n(C)c3n2)cc1 [TCMDC-140940],0.9022
18,CCCCCCc1c(C)[nH]c2cc(OC)ccc2c1=O [TCMDC-138010],73.98
19,Cc1ccc2c(NN=Cc3cccc(F)c3)cc(C)nc2c1 [TCMDC-142067],59.3
20,CCCCNc1ccc(C(=O)NC2CCN(C[C@H](O)c3ccnc4ccc(OC)cc34)CC2)cc1 [TCMDC-141038],-7.518
21,COc1cc(C(=O)NC2CCc3ccccc32)cc(Cl)c1OC (stereo not shown) [TCMDC-124601],17.65
22,O=C(Nc1ccccc1)Nc1ccc(-c2cccc(-c3nc4ccc(C(F)(F)F)cc4[nH]3)c2)cc1 [TCMDC-133153],-37.9
23,CCCC(C)Nc1nc(C)cc(N[C@@H](CC(C)C)C(=O)NCc2ccc(C)cc2)n1 (stereo partly shown) [TCMDC-134897],-16.22
24,Cc1cccc(-n2c(Nc3ccc(C)c(Cl)c3)nc3ccc(S(=O)(=O)NC(C)C(C)C)cc32)c1 (stereo not shown) [TCMDC-136234],-15.02
25,COC(=O)c1ccc(CC(C)NCC(O)c2ccc3ccc4ccccc4c3c2)cc1 (stereo not drawn) [TCMDC-131429],28.11
26,CCCN(CC(=O)NCCc1ccccc1)c1ccc(C#N)c2ccccc12 [TCMDC-135545],-10.84

row,SMILES,% Inhibition [%]
1,COc1cccc(CCc2ccc(O)c3c2C[C@H]2C[C@H]4[C@H](N(C)C)C(=O)C(C(N)=O)=C(O)[C@@]4(O)C(=O)C2=C3O)c1 [TCMDC-138636],7.419
2,CN(CCc1ccccc1)c1ncc(-c2ccccc2CNCc2ccccc2O)cn1 [TCMDC-132575],53.28
3,CC(C)(C)c1ccc(NC(=O)c2ccc(CN3CCCN(Cc4cccc(O)c4)CC3)cc2)cc1 [TCMDC-136433],-12.56
4,O=C(C=Cc1ccc(F)cc1)NC1CCC(CCN2CCc3ccc(-c4cnccn4)cc3CC2)CC1 (stereo not shown) [TCMDC-140328],0.8671
5,O=C(C=Cc1ccc(Cl)c(Cl)c1)NCCCCCN1CCCC(CCCNS(=O)(=O)c2cccc3cccnc23)C1 (stereo not shown) [TCMDC-139594],96.79
6,CCNc1cc(C)nc(Nc2ccc(F)cc2)n1 [TCMDC-134008],39.4
7,Oc1ccc(CCNc2nc(NCc3ccccc3-c3ccc(C(F)(F)F)cc3)nc(N3CCCNCC3)n2)cc1 [TCMDC-133388],24.02
8,COc1ccc(N2CCN(C(CNC(=O)C3CCCCC3)c3ccc4c(c3)OCO4)CC2)cc1 (stereo not drawn) [TCMDC-124312],30.25
9,CN(C)CC(=O)N(Cc1ccc(Cl)c(Cl)c1)Cc1csc(-c2ccc(CNCc3ccccc3)cc2)n1 [TCMDC-141814],21.62
10,N#Cc1cccc(NC(=O)Nc2cccc(-c3cccc(-c4nc5ccc(C(F)(F)F)cc5[nH]4)c3)c2)c1 [TCMDC-133195],-34.96
11,CC(CN1CCN(C)CC1)C(=O)Nc1cccc(-c2ccc(-c3nc4ccc(F)cc4[nH]3)cc2)c1 (stereo not drawn) [TCMDC-137146],77.49
12,O=C1COc2ccccc2N1CCN1CCC(NCc2ccc(-c3cccs3)cc2)CC1 [TCMDC-135135],-33.37
13,COc1cc(Cc2cnc(N)nc2N)cc(OCCCCc2nn[nH]n2)c1OC [TCMDC-138032],13.98
14,O=C1OC(c2ccccc2)(c2ccccc2)CN1CC1CCN(Cc2ccc(O)c(Cl)c2)CC1 [TCMDC-136312],3.668
15,CC(C)(NCc1ncc[nH]1)c1nc(-c2ccc(Cl)c(O)c2)c(-c2ccncc2)[nH]1 [TCMDC-140686],-7.541
16,CCOc1ccc2nc(N(CCCn3ccnc3)C(=O)C=Cc3cccs3)sc2c1 [TCMDC-124925],-19.53
17,Cc1cccc2[nH]c(-c3cccc(-c4ccc(NC(=O)Cc5ccon5)cc4)c3)nc12 [TCMDC-136906],-38.48
18,C#CCNCc1ccc(-c2cccc(-c3nc4c(C)cccc4[nH]3)c2)cc1 [TCMDC-132804],-34.44
19,CCNc1cc(C)nc(Nc2ccc(NC(=O)c3ccc(OC)c(OC)c3)cc2)n1 [TCMDC-124987],8.373
20,COC(=O)c1ccc(N2CCN(CCCCNC(=O)c3ccc(NC(=O)c4ccc(Cl)cc4)cc3)CC2)c(OC)c1 [TCMDC-138526],7.636
21,Nc1ncnc2c1ncn2C(CO)Cc1ccc(O)cc1 (stereo not shown) [TCMDC-137893],-20.6
22,COc1ccccc1CCC(C)(C)NC(=O)CC(CCc1ccccc1)Nc1ccc(C#N)c2ccccc12 (stereo not drawn) [TCMDC-132307],13.06
23,CCc1cccc2sc(N3CCN(C(=O)c4ccc([N+](=O)[O-])o4)CC3)nc12 [TCMDC-124317],88.03
24,COc1ccc(C(=O)N2CCC(CN3CCOC(c4ccccc4)(c4ccccc4)C3)CC2)cc1 [TCMDC-136347],57.99
25,CN1CCC(NCc2cccc(-c3cnc(NCc4ccccc4)nc3)c2)CC1 [TCMDC-134119],58.9
26,O=C(CCCCCNC(=O)c1ccc(O)c(-c2ccc(Cl)c(Cl)c2)c1)NC1CCCc2ccccc21 (stereo not drawn) [TCMDC-140866],4.143

row,SMILES,% Inhibition [%]
1,COCC(C)n1c(C)cc(C(=O)CSc2nnc(Nc3ccccc3)s2)c1C (stereo not shown) [TCMDC-123611],2.084
2,CCn1c(SCc2ccccc2)nc2c1c(=O)[nH]c(=O)n2C [TCMDC-125734],-6.834
3,COc1cccc(-c2cc3nc4c(c(NCCCn5ccnc5)n3n2)CCCC4)c1 [TCMDC-124388],-20.83
4,COc1ccc2ncc(Cl)c(N3CCC(CCNCc4ccc5c(n4)NC(=O)CS5)CC3)c2c1.Cl [TCMDC-141958],0.05948
5,CC(C)(C(=O)NCCC1CCN(CCCCCNC(=O)/C=C/c2ccc(Cl)c(Cl)c2)CC1)c1ccc(Cl)cc1 [TCMDC-140002],52.94
6,CC(=O)Oc1c(Cl)c(C)nc(C)c1-c1ccc(Oc2ccc(OC(F)(F)F)cc2)cc1 [TCMDC-137385],74.48
7,CCOC(=O)c1ccc(-c2cnc(N)c(-c3nc4c(C)cccc4[nH]3)c2)cc1 [TCMDC-135560],19.55
8,O=C(CCc1cnc[nH]1)Nc1ccc(-c2cccc(-c3nc4ccccc4[nH]3)c2)cc1 [TCMDC-132150],3.081
9,CC(=O)N(Cc1ccc(CC(C)NCCc2cccc(Cl)c2)cc1)Cc1ccc(CC(C)NCCc2cccc(Cl)c2)cc1 (stereo not shown) [TCMDC-139678],112.1
10,COc1ccc(CNC(=O)Nc2cccc(-c3csc(N=C(N)N)n3)c2)cc1 [TCMDC-139554],8.01
11,Cc1ccc(-c2nnc(Nc3ccc(CC(N)=O)cc3)c3ccccc23)cc1S(=O)(=O)NCC1CCCO1 (stereo not shown) [TCMDC-125615],-4.951
12,Fc1ccc(CNc2nc(-c3ccc(F)c(C(F)(F)F)c3)n(-c3cccc(C(F)(F)F)c3)n2)cc1 [TCMDC-133543],-1.205
13,Cc1cnc(-c2cccc(C(=O)NC3CCC(CCN4CCc5ccc(C#N)cc5CC4)CC3)c2)[nH]1 (stereo not shown) [TCMDC-139842],-56.62
14,Cc1cc(N2CCCC2)nc(Nc2ccc(NC(=O)Nc3ccccc3)cc2)n1 [TCMDC-124705],-12.69
15,CCOC(=O)c1ccc(NC(=O)Nc2ccc(-c3ccc(-c4nc5cccc(C)c5[nH]4)s3)cc2)cc1 [TCMDC-133259],-10.61
16,CCCN(CCC)CC(O)COc1ccccc1C(=O)Nc1ccccc1 (stereo not shown) [TCMDC-125708],-0.1626
17,Nc1ncc(-c2ccsc2)c2ccc(-c3cc(NCc4ccccc4)ncn3)cc12 [TCMDC-135660],18.52
18,Cc1nnsc1C(=O)Nc1ccc(-c2ccc(-c3nc4cccc(C)c4[nH]3)s2)cc1 [TCMDC-137090],0.4196
19,CCNC(C)(C)CN(Cc1ccc(-c2ccc(C(F)(F)F)cc2)cc1)C(=O)Cn1c(CCc2cccc(F)c2F)nc(=O)c2ccccc21 [TCMDC-141047],102.8
20,O=[N+]([O-])c1ccc2nccnc2c1 [TCMDC-123943],28.42
21,O=C(/C=C/c1ccc(Cl)cc1)NCCCCCN1CCC(C(=O)Nc2cccc(Cl)c2)CC1 [TCMDC-136119],-9.305
22,CN1CCN(c2cc3c(cc2Cl)CCN3C(=O)Cc2ccc(Cl)c(NC(=O)Nc3cccc([N+](=O)[O-])c3)c2)CC1 [TCMDC-139473],-0.749
23,CN1CCN(c2ccnc3ccc(NC(=O)Nc4cccc5c(-c6ccncc6)cccc45)cc23)CC1 [TCMDC-139252],-0.3523
24,CC(C)COc1ccc(Cl)cc1Cc1ccc(-c2nc3c(cnc4ccccc43)[nH]2)o1 [TCMDC-136650],61.46
